Among the data in PubChem BioAssay are inhibition values, retold here.

Values without a mark were called inactive. How the calls were made is not given here.

For the experiment, the target named is Pantothenate synthetase (Mycobacterium tuberculosis (strain ATCC 25618 / H37Rv)) (UniProt P9WIL5). Kind of experiment: Coupled enzyme confirmation of inhibitors against recombinant Mtb PanC (AID 375).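 Further: 0% = full reaction with vehicle and 100% = no enzyme background.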 To be noted: coupled enzyme assay; at 10 µM, active compounds read high.
Pantothenate synthetase (Mycobacterium tuberculosis (strain ATCC 25618 / H37Rv)), sequence (P9WIL5 whole entry, looked up): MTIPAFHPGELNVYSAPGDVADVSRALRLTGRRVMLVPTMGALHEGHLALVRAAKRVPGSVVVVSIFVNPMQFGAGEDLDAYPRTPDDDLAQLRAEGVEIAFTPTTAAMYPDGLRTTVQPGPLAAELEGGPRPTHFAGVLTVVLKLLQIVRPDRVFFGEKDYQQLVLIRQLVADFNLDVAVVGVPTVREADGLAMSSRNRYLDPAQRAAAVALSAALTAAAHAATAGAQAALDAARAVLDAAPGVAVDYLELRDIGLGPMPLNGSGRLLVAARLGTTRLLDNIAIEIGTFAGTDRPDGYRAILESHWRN
For the molecule `O=C1CC(N2CCN(c3cccc(C(F)(F)F)c3)CC2)C(=O)N1c1ccccc1` (stereo not given), the inhibition was 0%. To `Cc1occc1-c1nnc(SCC(=O)c2ccc(F)cc2)n1Cc1ccco1` belongs 3%. To `COc1cccc(NC(=O)CSc2nnnn2C(C)C)c1` belongs 6%; to `COC(=O)c1oc2ccc(OC)cc2c1N`, 5%.

Regarding `CCCn1cc(SCC(N)=O)c2ccccc21`, the inhibition was 0%. Then `Cc1cc(NC(=O)CCC(=O)N(c2cccnc2)C(C(=O)NC2CCCC2)c2ccccc2F)no1` (stereo not given), with 0%.

On to `Cc1cc(C)c2c(CC(=O)NCc3ccco3)coc2c1`, for which the inhibition is 0%. On to `Cc1cccc(C)c1OCc1nnc2c3cnn(C)c3ncn12`, for which the inhibition was 0%. To `COc1ccccc1NC(=O)N1CCN(c2ccccc2F)CC1` belongs 0%; to `O=C(CSc1n[nH]c(-c2ccco2)n1)Nc1sc2c(c1C(=O)Nc1ccccc1)CCCC2`, 0%; to `O=C(CN1CCCC1)Nc1ccc(NC(=O)Nc2ccccc2)cc1`, 0%. To `COC(=O)c1ccc(C)c(NS(=O)(=O)c2ccc3c(c2)OCCO3)c1` belongs 0%. As for `Cc1nnc(N(Cc2ccco2)C(=O)c2cccc(C#N)c2)s1`, the inhibition is 2%. For the molecule `CCOC(=O)/C=C1\CC(=O)Nc2nonc2N1`, the inhibition was 4%. Then `O=c1[nH]c(N2CCCCC2)nc2c1CCCC2`, with 0%. As for `Cc1ccc2c(C)nc(Nc3nc(CSc4nnnn4-c4ccccc4)cc(=O)[nH]3)nc2c1`, the inhibition is 11%.

In the case of `COc1ccc(CCNC(=O)CN(c2ccccc2OC)S(C)(=O)=O)cc1`, the inhibition was 0%.

Consider `CC(NC(=O)c1cn(C)c2ccc(S(=O)(=O)N3CCCC3)cc2c1=O)c1ccc2c(c1)OCCO2` (stereo not given), for which the inhibition was 0%. With `O=C(O)c1ccccc1S(=O)(=O)NCC(O)COc1ccc(Br)cc1` (stereo not given), the inhibition was 2%. To `CCCn1c(NC(=O)C2COc3ccccc3O2)nc2ccccc21` (stereo not given) belongs 0%; to `COC(=O)c1c(N)nc(C)n1-c1ccc(OC)cc1`, 0%; to `CC(=O)OCCNc1cc(N2CCN(C)CC2)c2noc3c2c1C(=O)c1ccccc1-3`, 0%.

As to `C1COC(NC(C2CC2)C2CC2)=N1`, the inhibition is 4%. Then `CC1=CCC(C(C)(C)NC(=O)c2ccccc2)C/C1=N\O` (stereo not given), with 0%; and `c1ccc2ncc(-n3cnnn3)cc2c1`, with 0%; and `CCCCn1c(=O)[nH]c(=O)c2c1nc(COc1ccc(C#N)cc1)n2CCC`, with 4%. On to `Nc1ccc(C(=O)OCCCc2nc3ccccc3[nH]2)cc1`, for which the inhibition was 3%. For `CN1CCN(Cc2nc3c(c(=O)n(C)c(=O)n3C)n2Cc2ccccc2Cl)CC1`, the inhibition was 0%. Turning to `COc1cccc(Nc2nc(=O)[nH]nc2C)c1`, the inhibition is 8%. To `O=C(c1ccc(-c2cccc(C(F)(F)F)c2)o1)N1CCOCC1` belongs 0%; to `Cn1c(=O)c2[nH]cnc2n(C)c1=O`, 1%; to `CN1C(=O)CCC1(O)c1ccccc1` (stereo not given), 0%. Then `CC(=O)NC(CCS(C)(=O)=O)C(=O)Nc1cccc(C)c1` (stereo not given), with 3%; and `CCN(CCO)C1CC(=O)N(c2ccccc2C)C1=O` (stereo not given), with 0%.

In the case of `CC(C)CCN(C)C1CCN(S(=O)(=O)c2ccc(F)cc2)CC1`, the inhibition is 0%. To `CC1(C)Cc2c(c(-c3ccccc3)nc(N3CCCC3)c2C(N)=O)CO1` belongs 4%; to `COc1cccc2cc(C(=O)C3=C(O)C(=O)N(CCCN4CCOCC4)C3c3ccncc3)oc12` (stereo not given), 0%. To `CC(C)c1nnc(NC(=O)Cc2cccs2)s1` belongs 0%; to `O=C(Nc1ccc(Br)cc1F)c1sccc1-n1cccc1`, 4%; to `C=CCn1c(-c2ccccc2)c[nH]c1=S`, 0%.

One may read the inhibition as how much of the control response was suppressed.
